Source: ChEMBL document CHEMBL1157539, “Thousands of chemical starting points for antimalarial lead identification” (Nature, 2010)

The compounds below were run on Plasmodium falciparum (assay: GSK_TCMDC: Inhibition of Plasmodium falciparum 3D7 in whole red blood cells, using parasite LDH activity as an index of growth. Test compounds present at 2uM).
Format: functional

In order of falling Inhibition:
1. CN1CCCC1CCNCc1ccc(-c2ccc(CNCCc3ccccc3)cn2)cc1.O=C(O)C(F)(F)F (centres undefined)  100%
2. Cl.N#Cc1ccc2c(c1)CCN(CCC1CCC(NC(=O)/C=C/c3ccc(Cl)c(Cl)c3)CC1)CC2 (centres undefined)  100%
3. CCOCCCn1c(=N)c(C(=O)NCc2ccc(F)cc2)cc2c(=O)n3cccc(C)c3nc21  100%
4. CCCCCC(C)C(C)c1cc(O)c2c(c1)OC(C)(C)CC2=Cc1ccncc1 (centres undefined)  100%
5. CC1CCCCC1N(C)C1CCN(CCCNC(=O)C=Cc2ccc(Cl)cc2Cl)CC1 (centres undefined)  100%
6. CC[C@H](C)CNC(=O)c1cncc(-c2ccc(CNCC3CNCCCO3)cc2)c1.O=C(O)C(F)(F)F (some centres undefined)  100%
7. Cc1ccccc1C1CCN(C2CCC(NC(=O)/C=C/c3cc(C(F)(F)F)ccc3F)CC2)CC1 (centres undefined)  100%
8. NC1CCN(CCNCc2cccc(-c3ccc(-c4nc5cc(F)ccc5[nH]4)cc3)c2)C1.O=C(O)C(F)(F)F (centres undefined)  99%
9. O=C(NCCCCCN1CCC(c2c[nH]c3ccccc23)CC1)Nc1cccc(I)c1  99%
10. Cc1cc2nc(-c3ccc(/C=C/C(=O)NCCc4ccccc4)cc3)[nH]c2cc1C  98%
11. Cc1cc(NC2CCN(CC3CCCCC3)C2)nc(Nc2ccc(Cl)cc2)n1 (centres undefined)  98%
12. COC(=O)c1cc(OC2CCOC2=O)cc2c1OC(C)(C)O2 (centres undefined)  97%
13. COc1ccc2ncc(Cl)c(NCC3(O)CCC(NCc4ccc5c(n4)NC(=O)CS5)CC3)c2n1.Cl (centres undefined)  96%
14. Cc1cccc(-c2nc3cc(NC(=O)c4ccc([N+](=O)[O-])o4)ccc3o2)c1  94%
